Experimental data: the supplement of paper PMC9262897, “Low-cost anti-mycobacterial drug discovery using engineered E. coli” (Nature Communications, 2022)
Where a name gives a salt, the structure may show the parent alone. ± gives the standard deviation of the averaged measurements.

Assays:
Assay in all cases: growth (OD600 after 10 h); higher = more growth (less inhibition)
[1] = system: E. coli TESEC Alr+ wild-type control; conditions: compound 0.1 mM; raw OD600 reference: median of DMSO wells 0.241, cell-free background 0.041
Description: (§1)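 TESEC Mtb Alr E. coli, or the Alr+ wild-type control, in 384-well plates with Prestwick library compounds at 0.1 mM and 1% DMSO, across arabinose induction levels of 1E3 to 1E7 nM. Growth is read as OD600 after 10 h at 37 °C in triplicate biological replicates.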

E. coli TESEC Mtb Alr [2] = conditions: compound 0.1 mM
Description: as §1

E. coli TESEC Mtb Asd = conditions: compound 0.1 mM
Description: (§2)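 TESEC E. coli strains in which the native enzyme is deleted and replaced by arabinose-inducible Mtb Asd, DapB, CysH or TrpD, each grown in its selective medium. Strains were screened against the Prestwick library at 0.1 mM and 1% DMSO in 384-well format at low and high arabinose induction. Growth is read as OD600 after 10 h in triplicate.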

E. coli TESEC Mtb DapB = conditions: compound 0.1 mM
Description: as §2

[3] = system: E. coli TESEC Alr+ wild-type control; conditions: compound 0.1 mM; raw OD600 reference: median of DMSO wells 0.49, cell-free background 0.052
Description: (§3)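 TESEC Mtb Alr E. coli (ΔaraC ΔtolC ΔentC Δalr ΔdadX, arabinose-inducible Mtb Alr) or the Alr+ wild-type control strain, grown in defined M9-fructose medium without D-alanine in 96-well plates with Prestwick library compounds at 0.1 mM and 1% DMSO. Low Alr induction is 0.1 µM arabinose and high induction is 10 mM arabinose.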

E. coli TESEC Mtb Alr [4] = conditions: compound 0.1 mM; remark: listed apart in the source
Description: as §3

[5] = arabinose 1000 nM, raw OD600 reference: median of DMSO wells 0.294, cell-free background 0.041
[6] = arabinose 10000 nM, raw OD600 reference: median of DMSO wells 0.264, cell-free background 0.041
[7] = arabinose 100000 nM, raw OD600 reference: median of DMSO wells 0.201, cell-free background 0.041
[8] = arabinose 1000000 nM, raw OD600 reference: median of DMSO wells 0.193, cell-free background 0.041
[9] = arabinose 10000000 nM, raw OD600 reference: median of DMSO wells 0.146, cell-free background 0.041
[10] = arabinose induction (level): High, raw OD600 reference: median of DMSO wells 0.331, cell-free background 0.041
[11] = arabinose induction (level): Low, raw OD600 reference: median of DMSO wells 0.417, cell-free background 0.041
[12] = arabinose induction (level): High, raw OD600 reference: median of DMSO wells […], cell-free background 0.041
[13] = arabinose induction (level): Low, raw OD600 reference: median of DMSO wells 0.227, cell-free background 0.041
[14] = arabinose 100 nM, raw OD600 reference: median of DMSO wells 0.413, cell-free background 0.052
[15] = arabinose 10000000 nM, raw OD600 reference: median of DMSO wells […], cell-free background 0.052

CNCC(O)c1ccc(O)c(O)c1 (centres undefined) [Racepinephrine HCl]
growth [1]: 0.243 ± 0.0062
growth (E. coli TESEC Mtb Alr [2]; [5]): 0.302 ± 0.0045
growth (E. coli TESEC Mtb Alr [2]; [6]): 0.291 ± 0.0096
growth (E. coli TESEC Mtb Alr [2]; [7]): 0.199 ± 0.0083
growth (E. coli TESEC Mtb Alr [2]; [8]): 0.186 ± 0.0042
growth (E. coli TESEC Mtb Alr [2]; [9]): 0.155 ± 0.0036
growth (E. coli TESEC Mtb Asd; [10]): 0.27 ± 0.052
growth (E. coli TESEC Mtb Asd; [11]): 0.44 ± 0.018
growth (E. coli TESEC Mtb DapB; [12]): 0.193 ± 0.0072
growth (E. coli TESEC Mtb DapB; [13]): 0.273 ± 0.06
growth [3]: 0.605 ± 0.029
growth (E. coli TESEC Mtb Alr [4]; [14]): 0.4177 ± 0.0019
growth (E. coli TESEC Mtb Alr [4]; [15]): 0.288 ± 0.015

CC(C)c1ccc2oc3nc(N)c(C(=O)O)cc3c(=O)c2c1 [Amlexanox]
growth [1]: 0.158 ± 0.003
growth (E. coli TESEC Mtb Alr [2]; [5]): 0.157 ± 0.015
growth (E. coli TESEC Mtb Alr [2]; [6]): 0.307 ± 0.0078
growth (E. coli TESEC Mtb Alr [2]; [7]): 0.157 ± 0.0046
growth (E. coli TESEC Mtb Alr [2]; [8]): 0.248 ± 0.024
growth (E. coli TESEC Mtb Alr [2]; [9]): 0.166 ± 0.011
growth (E. coli TESEC Mtb Asd; [10]): 0.3928 ± 0.003
growth (E. coli TESEC Mtb Asd; [11]): 0.23 ± 0.056
growth (E. coli TESEC Mtb DapB; [12]): 0.197 ± 0.0066
growth (E. coli TESEC Mtb DapB; [13]): 0.206 ± 0.036
growth [3]: 0.416 ± 0.015
growth (E. coli TESEC Mtb Alr [4]; [14]): 0.0761 ± 0.019
growth (E. coli TESEC Mtb Alr [4]; [15]): 0.279 ± 0.018

CC1=C(/C=C/C(C)=C/C=C/C(C)=C/C(=O)O)C(C)(C)CCC1 [Retinoic acid]
growth [1]: 0.281 ± 0.008
growth (E. coli TESEC Mtb Alr [2]; [5]): 0.309 ± 0.012
growth (E. coli TESEC Mtb Alr [2]; [6]): 0.262 ± 0.006
growth (E. coli TESEC Mtb Alr [2]; [7]): 0.246 ± 0.0066
growth (E. coli TESEC Mtb Alr [2]; [8]): 0.149 ± 0.006
growth (E. coli TESEC Mtb Alr [2]; [9]): 0.162 ± 0.015
growth (E. coli TESEC Mtb Asd; [10]): 0.355 ± 0.11
growth (E. coli TESEC Mtb Asd; [11]): 0.41 ± 0.0091
growth (E. coli TESEC Mtb DapB; [12]): 0.186 ± 0.0028
growth (E. coli TESEC Mtb DapB; [13]): 0.2256 ± 0.00047
growth [3]: 0.476 ± 0.045
growth (E. coli TESEC Mtb Alr [4]; [14]): 0.45 ± 0.0056
growth (E. coli TESEC Mtb Alr [4]; [15]): 0.301 ± 0.013

O=C(CCCN1CCC(O)(c2ccc(Br)cc2)CC1)c1ccc(F)cc1 [Bromperidol]
growth [1]: 0.215 ± 0.0079
growth (E. coli TESEC Mtb Alr [2]; [5]): 0.287 ± 0.0074
growth (E. coli TESEC Mtb Alr [2]; [6]): 0.265 ± 0.0061
growth (E. coli TESEC Mtb Alr [2]; [7]): 0.218 ± 0.028
growth (E. coli TESEC Mtb Alr [2]; [8]): 0.179 ± 0.0028
growth (E. coli TESEC Mtb Alr [2]; [9]): 0.148 ± 0.0045
growth (E. coli TESEC Mtb Asd; [10]): 0.254 ± 0.025
growth (E. coli TESEC Mtb Asd; [11]): 0.344 ± 0.092
growth (E. coli TESEC Mtb DapB; [12]): 0.177 ± 0.014
growth (E. coli TESEC Mtb DapB; [13]): 0.215 ± 0.044
growth [3]: 0.381 ± 0.013
growth (E. coli TESEC Mtb Alr [4]; [14]): 0.417 ± 0.0095
growth (E. coli TESEC Mtb Alr [4]; [15]): 0.306 ± 0.022

C=CC(N)CCC(=O)O (centres undefined) [Vigabatrin]
growth [1]: 0.239 ± 0.005
growth (E. coli TESEC Mtb Alr [2]; [5]): 0.279 ± 0.014
growth (E. coli TESEC Mtb Alr [2]; [6]): 0.278 ± 0.0034
growth (E. coli TESEC Mtb Alr [2]; [7]): 0.213 ± 0.013
growth (E. coli TESEC Mtb Alr [2]; [8]): 0.191 ± 0.0036
growth (E. coli TESEC Mtb Alr [2]; [9]): 0.148 ± 0.0044
growth (E. coli TESEC Mtb Asd; [10]): 0.313 ± 0.06
growth (E. coli TESEC Mtb Asd; [11]): 0.389 ± 0.089
growth (E. coli TESEC Mtb DapB; [12]): 0.174 ± 0.0095
growth (E. coli TESEC Mtb DapB; [13]): 0.192 ± 0.014
growth [3]: 0.586 ± 0.13
growth (E. coli TESEC Mtb Alr [4]; [14]): 0.411 ± 0.014
growth (E. coli TESEC Mtb Alr [4]; [15]): 0.361 ± 0.046

C=C1c2cccc(O)c2C(O)=C2C(=O)[C@]3(O)C(O)=C(C(N)=O)C(=O)[C@@H](N(C)C)[C@@H]3[C@@H](O)[C@H]12 [Methacycline hydrochloride]
growth [1]: 0.0468 ± 0.0013
growth (E. coli TESEC Mtb Alr [2]; [5]): 0.0453 ± 0.00098
growth (E. coli TESEC Mtb Alr [2]; [6]): 0.0468 ± 0.0019
growth (E. coli TESEC Mtb Alr [2]; [7]): 0.0492 ± 0.0052
growth (E. coli TESEC Mtb Alr [2]; [8]): 0.0489 ± 0.0047
growth (E. coli TESEC Mtb Alr [2]; [9]): 0.0481 ± 0.0026
growth (E. coli TESEC Mtb Asd; [10]): 0.05743 ± 0.00057
growth (E. coli TESEC Mtb Asd; [11]): 0.0548 ± 0.0016
growth (E. coli TESEC Mtb DapB; [12]): 0.0592 ± 0.0012
growth (E. coli TESEC Mtb DapB; [13]): 0.0603 ± 0.0025
growth [3]: 0.0598 ± 0.0011
growth (E. coli TESEC Mtb Alr [4]; [14]): 0.0587 ± 0.0009
growth (E. coli TESEC Mtb Alr [4]; [15]): 0.066 ± 0.0023

CCC1NC(=O)c2cc(S(N)(=O)=O)c(Cl)cc2N1 (centres undefined) [Quinethazone]
growth [1]: 0.248 ± 0.0085
growth (E. coli TESEC Mtb Alr [2]; [5]): 0.281 ± 0.0094
growth (E. coli TESEC Mtb Alr [2]; [6]): 0.266 ± 0.0054
growth (E. coli TESEC Mtb Alr [2]; [7]): 0.219 ± 0.0029
growth (E. coli TESEC Mtb Alr [2]; [8]): 0.199 ± 0.0047
growth (E. coli TESEC Mtb Alr [2]; [9]): 0.13 ± 0.0037
growth (E. coli TESEC Mtb Asd; [10]): 0.419 ± 0.029
growth (E. coli TESEC Mtb Asd; [11]): 0.445 ± 0.051
growth (E. coli TESEC Mtb DapB; [12]): 0.212 ± 0.021
growth (E. coli TESEC Mtb DapB; [13]): 0.238 ± 0.047
growth [3]: 0.463 ± 0.013
growth (E. coli TESEC Mtb Alr [4]; [14]): 0.415 ± 0.006
growth (E. coli TESEC Mtb Alr [4]; [15]): 0.354 ± 0.022

COc1cc(N)c(Cl)cc1C(=O)NC1CCN(CCCOc2ccc(F)cc2)CC1OC (centres undefined) [Cisapride]
growth [1]: 0.2147 ± 0.0012
growth (E. coli TESEC Mtb Alr [2]; [5]): 0.2892 ± 0.0012
growth (E. coli TESEC Mtb Alr [2]; [6]): 0.2613 ± 0.0016
growth (E. coli TESEC Mtb Alr [2]; [7]): 0.201 ± 0.03
growth (E. coli TESEC Mtb Alr [2]; [8]): 0.155 ± 0.0047
growth (E. coli TESEC Mtb Alr [2]; [9]): 0.148 ± 0.0037
growth (E. coli TESEC Mtb Asd; [10]): 0.222 ± 0.017
growth (E. coli TESEC Mtb Asd; [11]): 0.357 ± 0.041
growth (E. coli TESEC Mtb DapB; [12]): 0.171 ± 0.003
growth (E. coli TESEC Mtb DapB; [13]): 0.186 ± 0.0052
growth [3]: 0.552 ± 0.1
growth (E. coli TESEC Mtb Alr [4]; [14]): 0.41 ± 0.011
growth (E. coli TESEC Mtb Alr [4]; [15]): 0.458 ± 0.038
